Only some compounds are listed: those with a hit (about 3.4% of all), similar ones and a draw of the others.
GPR151 activ – human GPR151 activation | Q8TDV0 | PathHunter beta-arrestin GPR151 cells, luminescence | activation, % at 11.2 µM | actives 1% (n = 650,000) | AID 1508602; in the data active means activation above about 4.9%
Target sequence (Q8TDV0 whole entry, looked up): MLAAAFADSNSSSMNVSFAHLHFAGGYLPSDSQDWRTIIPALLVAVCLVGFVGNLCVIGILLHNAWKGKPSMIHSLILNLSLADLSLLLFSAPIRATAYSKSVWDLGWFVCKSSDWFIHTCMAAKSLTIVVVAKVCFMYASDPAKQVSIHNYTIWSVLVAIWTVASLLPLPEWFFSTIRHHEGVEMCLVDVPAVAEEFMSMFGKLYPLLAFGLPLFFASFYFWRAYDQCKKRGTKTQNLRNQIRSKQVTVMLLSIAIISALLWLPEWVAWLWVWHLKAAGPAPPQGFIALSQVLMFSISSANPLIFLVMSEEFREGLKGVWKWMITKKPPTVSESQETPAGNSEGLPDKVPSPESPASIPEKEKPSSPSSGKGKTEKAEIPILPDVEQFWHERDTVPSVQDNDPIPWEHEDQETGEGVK
MITF inh – inhibitors of human MITF. AlphaScreen MITF homodimerization, bead proximity signal. actives 0.91% (n = 650,000). O75030. inhibition, % at 2.6 µM; in the data active means inhibition above about 50%
FBW7 act – human FBW7 E3 ligase activation, primary screen | normalized activity (activation), % at 26.1 µM | Q969H0 | actives 0.13% (n = 650,000) | AlphaScreen FBW7–phospho-cyclin E peptide binding, activator screen | AID 1259310; in the data active means normalized activity above about 1.9%;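 further: purified mutant Fbw7 with reduced substrate affinity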
TEAD-YAP block – TEAD-YAP interaction inhibition | inhibition, % at 9.12 µM | AID 1259422 | actives 1.4% (n = 640,000) | HEK-TIYL cells, TEAD-Gal4/YAP UAS-luciferase luminescence; in the data active means inhibition above about 32%
Hits are given with their value; - = inactive.

SMILES | GPR151 activ | MITF inh | FBW7 act | TEAD-YAP block
O=C(CCl)Nc1ccc(N2CCCCC2)cc1 | - | - | - | -
C1=NC2(CCCC2)Cc2c1ccc1ccccc21 | - | - | - | 32
Cc1ccn2c(-c3csc(Nc4ccc(Cl)cc4)n3)c(C)nc2c1 | - | - | - | 55
CN(C)c1ccc(/C=N/Nc2ccc(S(=O)(=O)N3CCOCC3)cc2[N+](=O)[O-])cc1 | - | - | - | -
COCCN(Cc1cc2ccccc2[nH]c1=O)C(=O)c1cccs1 | - | - | - | -
COc1ccc(C2Oc3c(OC)cccc3C3CC(c4ccc(C)o4)=NN32)cc1 (configuration not stated) | - | - | - | 39.8
CC1=NN(c2nc3ccccc3o2)C(=O)/C1=C\N(C)C | - | - | - | 92
Cc1c(C(=O)C(=O)N2CC=C(c3ccccc3)CC2)c2ccccc2n1C | - | - | - | 52
Cc1ccc(N=Cc2ccc(O)c(O)c2O)cc1F | - | 69.0 | - | -
COc1cc(C2C(C(N)=O)=C(C)Nc3ncnn32)cc(OC)c1OC (configuration not stated) | - | - | - | -
CCOC(=O)c1ccc(N=Cc2c(O)n(-c3cccc(OC)c3)c(=O)[nH]c2=O)cc1 | - | - | - | -
O=C(Nc1ccc(Oc2ccccc2)cc1)c1ccc(F)c(S(=O)(=O)NC2CCCC2)c1 | - | - | - | 65
O=C(Nc1ccc2nc(SCC(=O)N3CCOCC3)sc2c1)c1ccc(Cl)c(Cl)c1 | - | - | - | -
C(=N\Nc1ccc2ccccc2n1)/c1ccc2c(c1)OCCO2 | - | - | - | 79.9
COC(=O)C(C)NC(=O)C(Cc1ccccc1)NC(C)=O (configuration not stated) | - | - | - | -
CC(C)N(Cc1nc(-c2ccccc2)no1)C(=O)CCN1C(=O)c2ccccc2C1=O | - | - | - | -
O=c1c2ccccc2nc2c3ccccc3c(NCCN3CCOCC3)nn12 | - | - | - | 74
c1ccc(-n2cnc3c(NCc4nc5ccccc5[nH]4)nc(N4CCN(c5ccccn5)CC4)nc32)cc1 | - | - | - | 47.8
CCOC(=O)c1c[nH]c2c(OCC)cccc2c1=O | - | - | - | -
Cc1[nH]nc2ccc(Nc3nccc(-c4cncc(N5CCOCC5)c4)n3)cc12 | - | - | - | 77
Nc1ccc(C(=O)Nc2cccc(O)c2)cc1 | - | - | - | 59
Nc1ccc(-c2ccc3cnc(Nc4ccc(-n5cnc(N6CCOCC6)n5)cc4)nc3c2)cn1 | - | - | - | 65
COc1cc(-c2cnc3c(NCCc4ccccn4)nccn23)cc(OC)c1OC | - | - | - | -
COc1cccc(C(=O)/C=C/Nc2ccc(N(C)C)cc2)c1 | - | - | - | -
COc1ccc(-n2nc(C(=O)NCC(=O)NCCCN3CCC(C)CC3)c3ccccc3c2=O)cc1OC | - | - | - | -
SMILES | GPR151 activ | MITF inh | FBW7 act | TEAD-YAP block
O=C(N/N=C/c1ccc(O)cc1O)c1cc2ccccc2cc1O | - | - | - | 67
CCCCN(CC)C(=O)CSc1nnc2c(n1)[nH]c1ccc(S(=O)(=O)N(CC)CC)cc12 | - | - | - | -
CC1CCN(S(=O)(=O)c2cccc(C(=O)Nc3ccccc3C(=O)Nc3ccccc3)c2)CC1 | - | - | - | -
COc1ccc(-c2nc(S(=O)(=O)c3ccc(Cl)cc3)c(N3CCOCC3)o2)cc1 | - | - | - | -
CCOC(=O)c1oc2ccccc2c1NC(=O)C1CCCCC1 | - | - | - | -
CC(C)(C)NC(=O)Nc1ccc2c(c1)N(S(=O)(=O)c1ccc(F)cc1)CCC2 | - | - | - | -
Cc1sc(NC(=O)CC(c2ccccc2)c2ccccc2)c(C(N)=O)c1C | - | - | - | 40
Cc1ccc(-c2nc(-c3ccccn3)no2)cc1 | - | - | - | 95
Cn1cccc1/C=C1\CCc2ccccc2C1=O | - | - | - | 64
Cc1ccc(NC(=O)CSc2nncn2C)cc1C | - | - | - | -
Cc1cc(=O)n(C)c(=O)n1Cc1ccccc1 | - | - | - | -
CC(=O)c1cccc(-c2nc(NCCc3ccc(O)cc3)c3ncn(-c4ccccc4)c3n2)c1 | - | - | - | 72
Cc1ccc(/C=C2/SC(=S)N(c3cccnc3)C2=O)o1 | - | - | - | -
Cn1c(SCc2ccccc2)nnc1C1CCCN1C(=O)C1CCCO1 (configuration not stated) | - | - | - | -
Nc1c(C(=O)Nc2ccc(Oc3ccccc3)cc2)nnn1Cc1ccccc1 | - | - | - | -
CCn1c2ccccc2c2cc(/C=C(\C#N)c3nn(CCO)c(N)c3C#N)ccc21 | - | - | - | 49

Screening results: PubChem BioAssay, The Scripps Research Institute Molecular Screening Center
